Experimental data taken from PubChem BioAssay (NCATS).
Results filed as inconclusive are left out. Entries that show only a call come without a potency. The source made the active and inactive calls. The call rests on the fitted dose curve; in most records, active means well fitted curve in the direction sought with a large enough effect; inconclusive means small, poorly fitted or top-dose-only effect, or another doubt; inactive means no such curve, though single readings can be large; an effect the other way counts as inactive or inconclusive.

Biological target: Metallo-beta-lactamase type 2 (Klebsiella pneumoniae) (UniProt C7C422)
Sequence (C7C422 whole entry, looked up): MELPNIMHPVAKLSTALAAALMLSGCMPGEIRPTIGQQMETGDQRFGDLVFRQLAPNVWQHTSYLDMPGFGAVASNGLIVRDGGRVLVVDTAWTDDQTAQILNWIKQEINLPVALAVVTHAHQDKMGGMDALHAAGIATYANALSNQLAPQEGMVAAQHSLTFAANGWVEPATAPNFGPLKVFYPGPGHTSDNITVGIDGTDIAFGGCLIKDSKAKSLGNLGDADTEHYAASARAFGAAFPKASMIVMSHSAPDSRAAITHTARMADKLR
Test: qHTS to identify inhibitors of the New Delhi Metallo-beta-lactamase (NDM): assay validation screen against the NCATS LOPAC Collection (AID 1794843);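 further: nitrocefin turnover by NDM-1 measured as 485 nm absorbance at plateau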
Details: NDM-1 enzyme, nitrocefin hydrolysis, absorbance 485 nm; series mostly up to 38.4 µM
Method in brief: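 Enzyme 2 nM final, 50 mM HEPES pH 7.0, 1 uM ZnSO4, 0.01% Tween20; cpds in DMSO, preincub w/ enzyme; + nitrocefin (50 uM stock); A485 at plateau; no-enzyme column as blank.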

Structure (SMILES) | Potency
COCC(=O)O[C@]1(CCN(C)CCCc2nc3ccccc3[nH]2)CCc2cc(F)ccc2[C@@H]1C(C)C | inactive
Cc1scc2c1N(C(=O)CN1CCN(C)CC1)c1ccccc1NC2=O | inactive
CN(C)CCOC(=O)COc1ccc(Cl)cc1 | inactive
CCOC(=O)c1cnc2c(cnn2CC)c1NN=C(C)C | inactive
CC[N+](C)(C)c1cccc(O)c1 | inactive
C[C@]12CC[C@@H]3c4ccc(O)cc4C[C@@H](CCCCCCCCCS(=O)CCCC(F)(F)C(F)(F)F)[C@H]3[C@@H]1CC[C@@H]2O (some centres undefined) | inactive
COC(=O)[C@H]1[C@H]2C[C@@H]3c4[nH]c5cc(OC)ccc5c4CCN3C[C@H]2C[C@@H](OC(=O)c2cc(OC)c(OC)c(OC)c2)[C@@H]1OC | inactive
CSc1ccc(C(=O)c2[nH]c(=O)[nH]c2C)cc1 | inactive
O=C(CCCN1CCC(O)(c2cccc(C(F)(F)F)c2)CC1)c1ccc(F)cc1 | inactive
Nc1ncn([C@@H]2O[C@H](CO)[C@@H](O)[C@H]2O)c(=O)n1 | inactive
C[n+]1cc2c3c(ccc2c2ccc4cc5c(cc4c21)OCO5)OCO3 | inactive
C[C@@H](O)[C@H]1C(=O)N2C(C(=O)O)=C(SCCN=CN)C[C@H]12 | inactive

Biological target: Glutathione peroxidase 1 (Homo sapiens) (UniProt P07203)
Sequence (P07203 whole entry, looked up): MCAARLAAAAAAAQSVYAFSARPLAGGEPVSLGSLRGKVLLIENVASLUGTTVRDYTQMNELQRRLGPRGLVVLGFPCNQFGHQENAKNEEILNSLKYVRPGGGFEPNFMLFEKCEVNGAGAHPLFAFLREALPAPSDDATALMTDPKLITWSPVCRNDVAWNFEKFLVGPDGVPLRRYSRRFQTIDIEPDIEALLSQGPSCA
Test: Primary qHTS Assay for Inhibitors of Recombinant Selenoprotein Glutathione Peroxidase 1 (GPX1) (AID 1845191); further: nearly all actives have a fitted effect of over 65% in size
Details: recombinant GPX1, GR-coupled NADPH fluorescence, 15 min; series mostly up to 48.8 µM
Method in brief: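 NADPH consumption tracked by fluorescence at 340/450 nm between t=0 and t=15 min, room temperature. Final mix: 10 nM GPX1, 100 nM glutathione reductase, 1 mM GSH, 0.5 mM NADPH, 0.5 mM cumene hydroperoxide, 0.01% BSA; 30 min compound–enzyme preincubation.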

Structure (SMILES) | Potency
C[N+](C)(C)CCCCCCCCCC[N+](C)(C)C | inactive
CC1=NS(=O)(=O)c2cc(Cl)ccc2N1 | inactive
COC(=O)C1=C(C)NC(C)=C(C(=O)OCCN(C)Cc2ccccc2)C1c1cccc([N+](=O)[O-])c1 (centres undefined) | inactive
CC(C)(C)c1ccc(C(=O)CCCN2CCC(OC(c3ccccc3)c3ccccc3)CC2)cc1 | inactive
CN(C(=O)CCCOc1ccc2[nH]c(=O)ccc2c1)C1CCCCC1 | inactive
NC(=O)c1cn(Cc2c(F)cccc2F)nn1 | inactive
O=C1CC2(CCCC2)CC(=O)N1CCCCN1CCN(c2ncccn2)CC1 | inactive
CCn1cc(C(=O)O)c(=O)c2cc3c(cc21)OCO3 | inactive
CCN(CC)CCNC(=O)c1ccc(NC(C)=O)cc1 | inactive
CN(C)CCN(Cc1cccs1)c1ccccn1 | inactive
Brc1c(NC2=NCCN2)ccc2nccnc12 | inactive
CC(=O)Oc1cc(C(C)C)c(OCCN(C)C)cc1C | inactive
COc1ccc2c(c1OC)C(=O)O[C@@H]2[C@H]1c2c(cc3c(c2OC)OCO3)CCN1C | inactive
Cc1ccc(/C(=C\CN2CCCC2)c2ccccn2)cc1 | inactive
CN1CCN(C2=Nc3ccccc3Oc3ccc(Cl)cc32)CC1 | inactive
CCn1ccnc1CC1COc2ccccc2O1 (centres undefined) | inactive
CC(C)COCC(CN(Cc1ccccc1)c1ccccc1)N1CCCC1 (centres undefined) | inactive
CCO/C([O-])=N/c1c[n+](N2CCOCC2)no1 | inactive

Structure (SMILES) | Potency
C[C@]12CCC(=O)C=C1CC[C@@H]1[C@@H]2C(=O)C[C@@]2(C)[C@H]1CC[C@]2(O)C(=O)CO | inactive
Nc1c2c(nc3ccccc13)CCCC2O (centres undefined) | inactive
CN1C[C@H](C(=O)N[C@]2(C)O[C@@]3(O)[C@@H]4CCCN4C(=O)[C@H](Cc4ccccc4)N3C2=O)C[C@@H]2c3cccc4[nH]cc(c34)C[C@H]21 | inactive
CNC1(C)C2CCC(C2)C1(C)C (centres undefined) | inactive
CC(C)(C)NCC(O)c1cc(O)cc(O)c1 (centres undefined) | inactive
COCC(=O)O[C@]1(CCN(C)CCCc2nc3ccccc3[nH]2)CCc2cc(F)ccc2[C@@H]1C(C)C | inactive
Cc1scc2c1N(C(=O)CN1CCN(C)CC1)c1ccccc1NC2=O | inactive
CN(C)CCOC(=O)COc1ccc(Cl)cc1 | inactive
CCOC(=O)c1cnc2c(cnn2CC)c1NN=C(C)C | inactive
CC[N+](C)(C)c1cccc(O)c1 | inactive
C[C@]12CC[C@@H]3c4ccc(O)cc4C[C@@H](CCCCCCCCCS(=O)CCCC(F)(F)C(F)(F)F)[C@H]3[C@@H]1CC[C@@H]2O (some centres undefined) | inactive
COC(=O)[C@H]1[C@H]2C[C@@H]3c4[nH]c5cc(OC)ccc5c4CCN3C[C@H]2C[C@@H](OC(=O)c2cc(OC)c(OC)c(OC)c2)[C@@H]1OC | inactive
CSc1ccc(C(=O)c2[nH]c(=O)[nH]c2C)cc1 | inactive
O=C(CCCN1CCC(O)(c2cccc(C(F)(F)F)c2)CC1)c1ccc(F)cc1 | inactive
Nc1ncn([C@@H]2O[C@H](CO)[C@@H](O)[C@H]2O)c(=O)n1 | inactive
Cc1ccc(Cl)c(Nc2ccccc2C(=O)O)c1Cl | inactive
C[n+]1cc2c3c(ccc2c2ccc4cc5c(cc4c21)OCO5)OCO3 | inactive
C[C@@H](O)[C@H]1C(=O)N2C(C(=O)O)=C(SCCN=CN)C[C@H]12 | inactive

Biological target: Phospholipid hydroperoxide glutathione peroxidase GPX4 (Homo sapiens) (UniProt P36969)
Sequence (P36969 whole entry, looked up): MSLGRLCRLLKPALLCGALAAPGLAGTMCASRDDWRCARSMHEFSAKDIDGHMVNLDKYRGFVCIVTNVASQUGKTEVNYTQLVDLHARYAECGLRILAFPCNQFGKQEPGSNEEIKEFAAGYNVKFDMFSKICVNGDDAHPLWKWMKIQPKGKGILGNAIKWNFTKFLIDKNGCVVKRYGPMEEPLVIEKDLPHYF
Test: Primary qHTS Assay for Inhibitors of Recombinant Selenoprotein Glutathione Peroxidase 4 (GPX4) (AID 1845192); further: nearly all actives have a fitted effect of over 65% in size
Details: recombinant GPX4, GR-coupled NADPH fluorescence, 15 min; series mostly up to 50 µM
Method in brief: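 NADPH consumption followed by fluorescence at 340/450 nm, t=0 and after 15 min at room temperature. Reaction started with cumene hydroperoxide (0.5 mM final) after 30 min compound–GPX4 preincubation; final 200 nM GPX4, 100 nM GR, 1 mM GSH, 0.5 mM NADPH.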

Structure (SMILES) | outcome
C[N+](C)(C)CCCCCCCCCC[N+](C)(C)C | inactive
CC1=NS(=O)(=O)c2cc(Cl)ccc2N1 | inactive
COC(=O)C1=C(C)NC(C)=C(C(=O)OCCN(C)Cc2ccccc2)C1c1cccc([N+](=O)[O-])c1 (centres undefined) | inactive
CC(C)(C)c1ccc(C(=O)CCCN2CCC(OC(c3ccccc3)c3ccccc3)CC2)cc1 | inactive
CN(C(=O)CCCOc1ccc2[nH]c(=O)ccc2c1)C1CCCCC1 | inactive
NC(=O)c1cn(Cc2c(F)cccc2F)nn1 | inactive
O=C1CC2(CCCC2)CC(=O)N1CCCCN1CCN(c2ncccn2)CC1 | inactive
CCn1cc(C(=O)O)c(=O)c2cc3c(cc21)OCO3 | inactive
CCN(CC)CCNC(=O)c1ccc(NC(C)=O)cc1 | inactive
CN(C)CCN(Cc1cccs1)c1ccccn1 | inactive
Brc1c(NC2=NCCN2)ccc2nccnc12 | inactive
CC(=O)Oc1cc(C(C)C)c(OCCN(C)C)cc1C | inactive
COc1ccc2c(c1OC)C(=O)O[C@@H]2[C@H]1c2c(cc3c(c2OC)OCO3)CCN1C | inactive
Cc1ccc(/C(=C\CN2CCCC2)c2ccccn2)cc1 | inactive
CN1CCN(C2=Nc3ccccc3Oc3ccc(Cl)cc32)CC1 | inactive
CCn1ccnc1CC1COc2ccccc2O1 (centres undefined) | inactive
CC(C)COCC(CN(Cc1ccccc1)c1ccccc1)N1CCCC1 (centres undefined) | inactive
CCO/C([O-])=N/c1c[n+](N2CCOCC2)no1 | inactive

Structure (SMILES) | outcome
C[C@]12CCC(=O)C=C1CC[C@@H]1[C@@H]2C(=O)C[C@@]2(C)[C@H]1CC[C@]2(O)C(=O)CO | inactive
Nc1c2c(nc3ccccc13)CCCC2O (centres undefined) | inactive
CN1C[C@H](C(=O)N[C@]2(C)O[C@@]3(O)[C@@H]4CCCN4C(=O)[C@H](Cc4ccccc4)N3C2=O)C[C@@H]2c3cccc4[nH]cc(c34)C[C@H]21 | inactive
CNC1(C)C2CCC(C2)C1(C)C (centres undefined) | inactive
CC(C)(C)NCC(O)c1cc(O)cc(O)c1 (centres undefined) | inactive
COCC(=O)O[C@]1(CCN(C)CCCc2nc3ccccc3[nH]2)CCc2cc(F)ccc2[C@@H]1C(C)C | inactive
Cc1scc2c1N(C(=O)CN1CCN(C)CC1)c1ccccc1NC2=O | inactive
CN(C)CCOC(=O)COc1ccc(Cl)cc1 | inactive
CCOC(=O)c1cnc2c(cnn2CC)c1NN=C(C)C | inactive
CC[N+](C)(C)c1cccc(O)c1 | inactive
C[C@]12CC[C@@H]3c4ccc(O)cc4C[C@@H](CCCCCCCCCS(=O)CCCC(F)(F)C(F)(F)F)[C@H]3[C@@H]1CC[C@@H]2O (some centres undefined) | inactive
COC(=O)[C@H]1[C@H]2C[C@@H]3c4[nH]c5cc(OC)ccc5c4CCN3C[C@H]2C[C@@H](OC(=O)c2cc(OC)c(OC)c(OC)c2)[C@@H]1OC | inactive
CSc1ccc(C(=O)c2[nH]c(=O)[nH]c2C)cc1 | inactive
O=C(CCCN1CCC(O)(c2cccc(C(F)(F)F)c2)CC1)c1ccc(F)cc1 | inactive
Nc1ncn([C@@H]2O[C@H](CO)[C@@H](O)[C@H]2O)c(=O)n1 | inactive
Cc1ccc(Cl)c(Nc2ccccc2C(=O)O)c1Cl | inactive
C[n+]1cc2c3c(ccc2c2ccc4cc5c(cc4c21)OCO5)OCO3 | inactive
C[C@@H](O)[C@H]1C(=O)N2C(C(=O)O)=C(SCCN=CN)C[C@H]12 | inactive
